Test results published in PubChem BioAssay (NCATS).
Inconclusive results are not listed. Activity calls are given as the source filed them. Calls follow the shape of the dose curve; as a rule, active = well fitted inhibition curve with a large enough effect; inconclusive = small, poorly fitted or top-dose-only effect, or effect the other way; inactive = flat fitted curve, though single readings scatter.

Biological target: ATP-dependent 6-phosphofructokinase (Trypanosoma brucei brucei) (UniProt O15648)
Experiment: qHTS Assay to Find Inhibitors of T. brucei phosphofructokinase: hit validation (AID 492961)
Conditions: T. brucei PFK, ADP-Glo luminescence; series mostly up to 51.4 µM; activity change, negative = inhibition: at the top concentration
Procedure, shortened: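 Luminescence from ADP-Glo reports ADP generated as T. brucei PFK (1.25 nM) phosphorylates 0.5 mM fructose-6-phosphate using 0.1 mM ATP. Reactions ran 45 min at room temperature, pH 8.0.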
% is scaled to controls: 0 for no effect and ±100 for the full control effect.

Chain of ATP-dependent 6-phosphofructokinase (Trypanosoma brucei brucei) (O15648 whole entry, looked up): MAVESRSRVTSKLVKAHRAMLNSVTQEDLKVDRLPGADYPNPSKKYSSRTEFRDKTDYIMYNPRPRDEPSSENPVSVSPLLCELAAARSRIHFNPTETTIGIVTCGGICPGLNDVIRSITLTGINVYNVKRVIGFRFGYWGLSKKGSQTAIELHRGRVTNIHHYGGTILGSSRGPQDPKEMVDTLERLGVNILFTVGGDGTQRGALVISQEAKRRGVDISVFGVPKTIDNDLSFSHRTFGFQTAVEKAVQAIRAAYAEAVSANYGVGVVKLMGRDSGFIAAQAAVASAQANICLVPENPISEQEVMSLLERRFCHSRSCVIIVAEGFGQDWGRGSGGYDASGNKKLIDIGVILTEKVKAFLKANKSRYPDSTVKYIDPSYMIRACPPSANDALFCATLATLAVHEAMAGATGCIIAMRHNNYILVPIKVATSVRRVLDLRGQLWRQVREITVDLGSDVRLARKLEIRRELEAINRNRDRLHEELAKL

Structure (SMILES) | activity change, negative = inhibition
NS(=O)(=O)c1ccc(Cl)c(S(N)(=O)=O)c1 | 5.68% (inactive)
COc1cc(O)c(C(=O)c2ccccc2)cc1S(=O)(=O)O | -7.68% (inactive)
O=C(O)Cc1csc(-c2ccc(Cl)cc2)n1 | 9.38% (inactive)
O=C(Nc1ncc([N+](=O)[O-])s1)c1cccs1 | 13.9% (inactive)
CC(C)=CCOc1ccc(/C=C/C(=O)c2ccc(OCC=C(C)C)cc2OCC(=O)O)cc1 | -3.65% (inactive)
N=C(N)N1CCc2ccccc2C1 | -5.37% (inactive)
O=C(CN1CCN(Cc2ccc3c(c2)OCO3)CC1)N1c2ccccc2Sc2ccccc21 | -9.63% (inactive)
NC(N)=NN=C(/C=C/c1ccc([N+](=O)[O-])o1)/C=C/c1ccc([N+](=O)[O-])o1 | -13.2% (inactive)
COc1cc(C(=O)N2CCCCCCC2)cc(OC)c1OC | -3.21% (inactive)
CC(=O)O[C@H]1C[C@@H]2CC[C@@H]3[C@H](CC[C@@]4(C)[C@H]3C[C@H]([N+]3(C)CCCCC3)[C@@H]4OC(C)=O)[C@@]2(C)C[C@@H]1N1CCCCC1 | -1.89% (inactive)
CC(C)CCCC(C)N (stereo unspecified) | 1.22% (inactive)
CC(=O)NCCCCCC(=O)O | -5.68% (inactive)
CC(C)(C)CC(C)(C)c1ccc(O)c(-n2nc3ccccc3n2)c1 | 6.93% (inactive)
Cc1ccc2c(Br)cc(Br)c(O)c2n1 | 0% (inactive)
COc1ccc(CN(CCN(C)C)c2ncccn2)cc1 | 9.56% (inactive)
O=S(=O)(O)c1ccc(O)cc1 | 6.78% (inactive)
CC(C)(Cc1c[nH]c2ccccc12)NCC(O)COc1ccccc1C#N (stereo unspecified) | -1.64% (inactive)
CCC1Nc2cc(Cl)c(S(N)(=O)=O)cc2S(=O)(=O)N1 (stereo unspecified) | -8.55% (inactive)

Structure (SMILES) | activity change, negative = inhibition
C#C[C@]1(OC(C)=O)CC[C@H]2[C@@H]3CCC4=C/C(=N/O)CC[C@@H]4[C@H]3CC[C@@]21CC | -1.86% (inactive)
Nc1ccc(S(=O)(=O)Nc2cnc3ccccc3n2)cc1 | 0.0824% (inactive)
Cc1c[nH]c2ccccc12 | -6.19% (inactive)
NS(=O)(=O)c1cc(C(=O)O)cc(N2CCCC2)c1Oc1ccccc1 | -2.38% [at 24.3 µM] (inactive)
CCc1oc2ccccc2c1C(=O)c1cc(I)c(O)c(I)c1 | -13.4% (inactive)
CN1CCC[C@@H]1CCO[C@](C)(c1ccccc1)c1ccc(Cl)cc1 | 4.52% (inactive)
CN(C)CCN1C(=O)c2ccccc2N(C)c2ccccc21 | 13.8% (inactive)
O=C(CCCN1CC=C(n2c(=O)[nH]c3ccccc32)CC1)c1ccc(F)cc1 | 9.09% (inactive)
OC1C(O)C(O)C(O)C(O)C1O (stereo unspecified) | -0.435% (inactive)
CC(C)Nc1cccnc1N1CCN(C(=O)c2cc3cc(NS(C)(=O)=O)ccc3[nH]2)CC1 | -6.98% (inactive)
COC(=O)C(c1ccccc1Cl)N1CCc2sccc2C1 (stereo unspecified) | -8.83% (inactive)
O=C(O)C(Cc1cc(I)c(O)c(I)c1)c1ccccc1 (stereo unspecified) | 20% (inactive)
CC1(COc2ccc(CC3SC(=O)NC3=O)cc2)CCCCC1 (stereo unspecified) | 3.62% (inactive)
CCCc1ncc(C[n+]2ccccc2C)c(N)n1 | -4.15% [at 24.3 µM] (inactive)
C=C[C@@]1(C)CC(=O)[C@]2(O)[C@@]3(C)[C@@H](O)CCC(C)(C)[C@@H]3[C@H](O)[C@H](OC(C)=O)[C@@]2(C)O1 | 0.0934% (inactive)
COc1ccc(C(=O)c2ccccc2O)c(O)c1 | -4.13% [at 24.3 µM] (inactive)
NCCNc1cccc2ccccc12 | 7.75% (inactive)
CN1CCN(CCC(=O)N2c3ccccc3Sc3ccc(C(F)(F)F)cc32)CC1 | -0.659% (inactive)
